Activity calls are given as the source filed them.
How the values were obtained:
[1] = target: Albumin (Bos taurus) (UniProt P02769); experiment: bovine serum albumin binders on microarray, profiling panel, artefact control for SMM control protein annotation, biochemical, small-molecule microarray, Alexa647 label, 635/667 nm fluorescence (AID 1118); conditions: BSA-A647 binding, fluorescence 635 nm, higher = more signal;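 also: score merges 667 nm emission intensity and signal-to-noise per printed compound spot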
[2] = small-molecule microarray binders of probe aXIP, primary screen, biochemical, NeuroSMM set, 635/667 nm fluorescence (AID 1119); conditions: higher = more signal, called active from +8 up or from −8 down;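 also: probe is the protein aXip251-270 applied at 1 µg/mL to compound-printed slides; binding of probe to printed compounds measured as 667 nm fluorescence plus signal to noise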
[3] = small-molecule binders of probe aNOTCH3, primary screen, biochemical, small-molecule microarray, 635/667 nm fluorescence (AID 1120); conditions: higher = more signal;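 also: probe is a biotin-tagged antibody raised against NOTCH3 rather than NOTCH3 protein; score merges spot fluorescence near 667 nm with spot signal to noise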
[4] = small-molecule binders of probe aNOTCH2, primary screen, biochemical, small-molecule microarray, 635/667 nm fluorescence (AID 1121); conditions: higher = more signal;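 also: score merges feature fluorescence read at 667 nm with its signal to noise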
[5] = target: Carbonic anhydrase 2 (Homo sapiens) (UniProt P00918); experiment: CAII small-molecule binders, profiling panel, biochemical, small-molecule microarray, Alexa647-labelled CAII (AID 1122); conditions: CAII-A647 binding fluorescence, higher = more signal
[6] = COS7 lysate on small-molecule microarray, probe aHis, 635 nm (AID 1123); conditions: COS7 cell lysate, fluorescence, higher = more signal;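 also: z-score combines 667nm fluorescence intensity with signal-to-noise per printed compound spot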
[7] = compound binding in COS7 lysate, probe aLAP1, primary screen, cell lysate, small-molecule microarray (AID 1124); conditions: probe aLAP1, fluorescence, higher = more signal;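 also: lysate comes from COS7 cells expressing LAP1 and is applied at 0.3 µg/mL; score merges spot fluorescence near 667 nm with signal-to-noise over triplicate slides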
[8] = tested on: Sam68 (KHDRBS1); experiment: Sam68 small-molecule binders, primary screen, biochemical, small-molecule microarray, 635 nm fluorescence (AID 1125); conditions: small-molecule microarray binding, higher = more signal;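 also: score merges 667 nm channel intensity with signal to noise over triplicate slides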
[9] = tested on: Chordin-like protein 2 (CHRDL2); experiment: CHRDL2 small-molecule binders, primary screen, biochemical, small-molecule microarray, 635 nm fluorescence (AID 1126); conditions: small-molecule microarray binding, fluorescence 635 nm; higher = more signal;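 also: printed compound slides probed with Chrdl2 protein at 4 µg/mL for 1 h at 4 C; score merges 667 nm emission intensity with signal to noise over three replicate slides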
[10] = target: Concanavalin-A (Canavalia ensiformis) (UniProt P02866); experiment: ConA small-molecule binders, primary screen, artefact control for SMM control protein annotation, biochemical, small-molecule microarray, Alexa647 label, 635 nm (AID 1127); conditions: ConA-A647 binding fluorescence, higher = more signal;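 also: z combines 667 nm emission intensity with signal-to-noise across three replicate slides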
[11] = anti-His antibody binders, primary screen, artefact control for SMM control protein annotation, biochemical, small-molecule microarray, 635 nm fluorescence (AID 1128); conditions: anti-His Alexa647 antibody binding, higher = more signal;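 also: score merges feature fluorescence with signal-to-noise for each printed compound spot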
[12] = tested on: Human papillomavirus type 1a E7 protein (residues 1-88); experiment: HPV1a E7 small-molecule binders, primary screen, biochemical, small-molecule microarray, residues 1-88, 635 nm (AID 1129); conditions: small-molecule microarray binding, fluorescence 635 nm; higher = more signal
[13] = target: Focal adhesion kinase 1 (Homo sapiens) (UniProt Q05397); experiment: small-molecule microarray binders of FAK, primary screen, biochemical, 635/667 nm fluorescence, BSA, DTT (AID 1130); conditions: PTK2 binding, 635 nm fluorescence, higher = more signal;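 also: composite of spot emission at 667 nm and signal to noise over triplicate slides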
[14] = tested on: Fibrinogen (Alexa647-labelled); experiment: fibrinogen binders on compound microarrays, profiling panel, artefact control for SMM control-protein annotation, biochemical, small-molecule microarray, 635/667 nm fluorescence (AID 1131); conditions: fibrinogen-A647 binding fluorescence, higher = more signal;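 also: z-score merges 667 nm fluorescence with per-spot signal-to-noise over triplicate slides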
[15] = target: Follistatin (Homo sapiens) (UniProt P19883); experiment: follistatin binders on small-molecule microarrays, primary screen, biochemical, small-molecule microarray, 635/667 nm fluorescence (AID 1132); conditions: FST binding, 635 nm fluorescence, higher = more signal
[16] = target: Fibroblast growth factor 2 (Homo sapiens) (UniProt P09038); experiment: FGF2 binders on small-molecule microarrays, primary screen, biochemical, small-molecule microarray, 635/667 nm fluorescence (AID 1133); conditions: small-molecule microarray binding, FGF2, fluorescence 635/667; higher = more signal
[17] = mitochondrial membrane potential change in A549 cells, profiling panel, cell-based, JC-1 fluorescence, basal, 24 h, 100 nL (AID 1138); conditions: higher = more signal;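 also: A549 lung adenocarcinoma cells under basal conditions with no added stimulus; test concentration not given here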
[18] = tested on: Lefty1; experiment: Lefty1 binders on small-molecule microarrays, primary screen, biochemical, small-molecule microarray, 635/667 nm fluorescence (AID 1139); conditions: small-molecule microarray binding, fluorescence 635/667; higher = more signal
[19] = tested on: wheat germ agglutinin (Triticum aestivum), Alexa647-labelled; experiment: wheat germ agglutinin binders on compound microarrays, profiling panel, artefact control for SMM control-protein annotation, biochemical, small-molecule microarray, 635/667 nm fluorescence (AID 1140); conditions: WGA-A647 binding, 635 nm fluorescence, higher = more signal;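 also: score merges 667 nm feature emission with signal to noise over triplicate slides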
[20] = target: Luciferin 4-monooxygenase (Photinus pyralis) (UniProt P08659); experiment: firefly luciferase enzyme inhibitors, primary screen, biochemical, luminescence, purified enzyme, 2006 set (AID 1141); conditions: SteadyGlo luminescence, 30 min, higher = more signal, called active from +8 up or from −8 down;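 also: cell-free assay with purified firefly luciferase at 100 ng per well in PBS; test concentration not given here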
Sequence of Luciferin 4-monooxygenase (Photinus pyralis) (P08659 whole entry, looked up): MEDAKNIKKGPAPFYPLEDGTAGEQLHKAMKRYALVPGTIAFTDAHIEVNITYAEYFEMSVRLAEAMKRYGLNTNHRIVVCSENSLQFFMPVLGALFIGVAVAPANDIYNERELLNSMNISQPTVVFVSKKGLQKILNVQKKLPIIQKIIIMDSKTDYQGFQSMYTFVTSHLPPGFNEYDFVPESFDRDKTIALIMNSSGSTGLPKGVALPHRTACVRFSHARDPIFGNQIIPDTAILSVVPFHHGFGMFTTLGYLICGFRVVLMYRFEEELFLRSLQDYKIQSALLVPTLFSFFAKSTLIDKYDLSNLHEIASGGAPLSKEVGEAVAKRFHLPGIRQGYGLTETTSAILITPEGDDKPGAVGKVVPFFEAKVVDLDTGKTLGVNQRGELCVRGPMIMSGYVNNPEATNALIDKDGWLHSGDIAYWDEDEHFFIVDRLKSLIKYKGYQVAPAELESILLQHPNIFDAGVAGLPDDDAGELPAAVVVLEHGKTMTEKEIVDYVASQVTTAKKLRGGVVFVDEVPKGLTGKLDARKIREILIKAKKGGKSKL

Sequence of Albumin (Bos taurus) (P02769 whole entry, looked up): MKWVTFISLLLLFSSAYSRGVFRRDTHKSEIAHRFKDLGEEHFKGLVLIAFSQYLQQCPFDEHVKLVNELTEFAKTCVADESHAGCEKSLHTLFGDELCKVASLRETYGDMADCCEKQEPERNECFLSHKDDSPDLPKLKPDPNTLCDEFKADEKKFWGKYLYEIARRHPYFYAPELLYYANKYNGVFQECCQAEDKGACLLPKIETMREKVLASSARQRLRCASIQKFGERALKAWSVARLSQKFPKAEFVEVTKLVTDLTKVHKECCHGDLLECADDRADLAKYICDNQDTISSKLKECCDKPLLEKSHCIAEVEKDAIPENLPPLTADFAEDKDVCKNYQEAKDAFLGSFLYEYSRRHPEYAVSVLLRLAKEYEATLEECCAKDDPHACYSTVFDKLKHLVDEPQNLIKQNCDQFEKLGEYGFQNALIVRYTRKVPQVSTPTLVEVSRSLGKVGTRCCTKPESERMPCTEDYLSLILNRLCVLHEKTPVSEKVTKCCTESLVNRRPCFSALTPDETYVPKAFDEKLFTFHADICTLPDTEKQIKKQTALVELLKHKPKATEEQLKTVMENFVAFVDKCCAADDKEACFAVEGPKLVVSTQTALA
Sequence of Follistatin (Homo sapiens) (P19883 whole entry, looked up): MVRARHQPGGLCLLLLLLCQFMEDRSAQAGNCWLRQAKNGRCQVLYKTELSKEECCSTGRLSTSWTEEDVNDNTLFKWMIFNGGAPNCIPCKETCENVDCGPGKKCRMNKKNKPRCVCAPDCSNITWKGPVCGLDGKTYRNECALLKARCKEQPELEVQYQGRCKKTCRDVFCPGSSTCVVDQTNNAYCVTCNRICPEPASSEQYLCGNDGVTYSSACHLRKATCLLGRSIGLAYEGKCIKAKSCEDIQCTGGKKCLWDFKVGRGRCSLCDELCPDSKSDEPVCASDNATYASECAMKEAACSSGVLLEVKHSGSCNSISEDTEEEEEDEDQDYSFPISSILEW
Sequence of Fibroblast growth factor 2 (Homo sapiens) (P09038 whole entry, looked up): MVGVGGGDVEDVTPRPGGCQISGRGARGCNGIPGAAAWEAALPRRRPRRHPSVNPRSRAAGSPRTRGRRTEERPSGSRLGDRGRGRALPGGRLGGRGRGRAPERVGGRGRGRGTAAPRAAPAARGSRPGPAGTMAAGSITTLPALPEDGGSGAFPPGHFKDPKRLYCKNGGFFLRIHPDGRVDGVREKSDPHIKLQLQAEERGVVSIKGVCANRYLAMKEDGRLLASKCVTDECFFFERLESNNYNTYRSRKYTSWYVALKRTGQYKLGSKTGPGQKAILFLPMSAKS
Sequence of Focal adhesion kinase 1 (Homo sapiens) (Q05397 whole entry, looked up): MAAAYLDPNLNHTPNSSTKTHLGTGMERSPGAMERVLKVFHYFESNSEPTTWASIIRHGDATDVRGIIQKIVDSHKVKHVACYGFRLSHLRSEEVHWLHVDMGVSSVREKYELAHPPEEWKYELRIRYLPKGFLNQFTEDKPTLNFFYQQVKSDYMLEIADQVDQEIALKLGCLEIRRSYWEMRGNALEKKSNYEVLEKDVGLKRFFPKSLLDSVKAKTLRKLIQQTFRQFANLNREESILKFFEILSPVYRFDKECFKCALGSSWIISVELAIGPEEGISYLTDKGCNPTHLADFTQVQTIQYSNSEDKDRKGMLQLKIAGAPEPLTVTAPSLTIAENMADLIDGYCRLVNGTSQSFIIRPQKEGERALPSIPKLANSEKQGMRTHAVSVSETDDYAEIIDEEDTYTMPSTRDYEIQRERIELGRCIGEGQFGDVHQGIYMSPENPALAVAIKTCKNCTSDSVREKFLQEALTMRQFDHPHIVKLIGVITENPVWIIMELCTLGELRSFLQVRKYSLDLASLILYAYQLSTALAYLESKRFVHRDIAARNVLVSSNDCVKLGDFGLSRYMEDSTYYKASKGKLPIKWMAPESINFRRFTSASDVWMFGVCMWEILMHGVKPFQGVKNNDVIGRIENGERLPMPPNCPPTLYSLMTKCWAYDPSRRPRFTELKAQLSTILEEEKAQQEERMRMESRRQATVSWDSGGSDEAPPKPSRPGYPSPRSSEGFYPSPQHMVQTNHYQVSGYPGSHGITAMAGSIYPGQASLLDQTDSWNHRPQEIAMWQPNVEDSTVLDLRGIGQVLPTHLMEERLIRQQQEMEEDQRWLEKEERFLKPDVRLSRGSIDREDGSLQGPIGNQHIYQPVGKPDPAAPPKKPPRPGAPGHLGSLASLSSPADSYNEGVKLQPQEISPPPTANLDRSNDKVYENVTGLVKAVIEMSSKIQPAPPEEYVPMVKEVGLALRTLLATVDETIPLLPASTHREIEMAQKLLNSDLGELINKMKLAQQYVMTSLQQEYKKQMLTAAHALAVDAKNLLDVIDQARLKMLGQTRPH
Sequence of Concanavalin-A (Canavalia ensiformis) (P02866 whole entry, looked up): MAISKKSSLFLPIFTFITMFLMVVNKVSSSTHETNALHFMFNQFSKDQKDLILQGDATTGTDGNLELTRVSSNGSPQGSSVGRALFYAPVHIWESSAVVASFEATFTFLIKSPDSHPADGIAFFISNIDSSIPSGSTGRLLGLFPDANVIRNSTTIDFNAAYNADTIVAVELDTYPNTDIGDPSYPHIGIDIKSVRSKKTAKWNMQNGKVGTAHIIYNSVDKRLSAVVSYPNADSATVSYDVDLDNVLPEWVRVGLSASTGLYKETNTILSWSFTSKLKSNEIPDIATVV

SMILES | composite z-score [1] | composite Z-score [2] | composite z-score [3] | composite z-score [4] | composite z-score [5] | composite z-score [6] | composite z-score [7] | composite z-score [8] | composite z-score [9] | composite z-score [10] | composite z-score [11] | composite z-score [12] | composite z-score [13] | composite z-score [14] | composite z-score [15] | composite z-score [16] | z-score [17] | composite z-score [18] | composite z-score [19] | z-score [20]
CN1CCC(CCCO)=CC1c1ccc(CN2CCCC2)cc1 (stereo not given) | -0.225 | -0.554 (inactive) | 0.29 | 0.0088 | 0.665 | 1.46 | 0.714 | 1.32 | 1.5 | 0.776 | 0.358 | 1.06 | -0.0595 | -0.294 | 1.42 | 1.65 | 0.0421 | 1.57 | 1.18 | 0.536 (inactive)
COc1ccc(C#Cc2ccc3c(c2)[C@]2(C(=O)N3)[C@H](c3ccc(O)cc3)N3[C@H](c4ccccc4)[C@H](c4ccccc4)OC(=O)[C@H]3[C@@H]2C(=O)NC[C@H](O)c2ccccc2)cc1 | 0.363 | -0.118 (inactive) | 0.0319 | -0.189 | 0.295 | 2.78 | 0.0766 | 0.81 | 0.0813 | 1.17 | 1.35 | 1.21 | 0.32 | 0.556 | 1.03 | 0.487 | -1.26 | 0.751 | 1.01 | -0.835 (inactive)
CC(C)c1ccc(NN2C(C(O)c3ccc(N(C)C)cc3)C=CC3C(=O)N(c4ccccc4)C(=O)C32)cc1 (stereo not given) | 0.961 | -0.343 (inactive) | 0.432 | 0.0147 | 0.393 | 2.76 | -0.161 | 1.29 | -0.0118 | 1.16 | 0.435 | 1.24 | 0.0061 | 0.96 | 1.25 | -0.321 | 0.594 | 0.273 | 0.923 | -0.943 (inactive)
COCCOC(=O)N1C(=O)[C@@]2(c3cc(C#CC4=CCCCC4)ccc31)[C@H](C(=O)N1CCc3cc(OC)c(OC)cc3C1)[C@H]1C(=O)O[C@H](c3ccccc3)[C@H](c3ccccc3)N1[C@@H]2c1ccccc1OCCO | -0.092 | -0.243 (inactive) | -0.068 | -0.118 | -0.0205 | -0.0785 | 0.498 | 0.6 | 1.03 | 1.07 | -0.13 | 0.487 | -0.106 | 0.061 | 1.29 | 1.66 | -1.11 | 1 | 0.747 | -1.62 (inactive)
CCCCCN1CC=CC23O[C@@H]4/C=C\CCC(C)OC(=O)C4[C@H]2C(=O)N(CCCCCO)[C@@H]3C1=O (stereo not given in full) | -0.299 | -0.127 (inactive) | -0.149 | -0.144 | 0.685 | -0.389 | -0.29 | -1.09 | -0.793 | -0.541 | -0.0232 | -0.413 | -0.0791 | -1.46 | -0.35 | 0.517 | -0.108 | 0.184 | 0.233 | -2.73 (inactive)
C=CC(=C)C1=CCO[C@@H]1[C@H]1CCCN1S(=O)(=O)c1ccccc1[N+](=O)[O-] | 0.656 | 0.0499 (inactive) | 0.117 | -0.0926 | 0.481 | 0.158 | -0.262 | 0.471 | 1.04 | 1.1 | 0.2 | 0.25 | -0.318 | 0.802 | 0.976 | 0.174 | -0.295 | 0.767 | 0.241 | 0.0352 (inactive)
COc1ccc(C(=O)Nc2cccc(CN3C(=O)[C@]4(O[C@H](CC(=O)N5CCC[C@H]5CO)[C@@H]([Si](C)(C)c5ccc(OC)cc5)[C@@H]4C)c4ccccc43)c2)cc1 | 0.114 | 0.535 (inactive) | -0.0044 | -0.112 | 0.485 | 1.79 | 0.276 | 1.01 | 0.76 | 1.02 | 1.22 | 1.15 | 0.407 | 0.634 | 1.03 | 1.33 | -0.407 | 0.728 | 0.595 | -0.895 (inactive)
CCCNC(=O)[C@@]1(c2ccc([N+](=O)[O-])cc2)CC(=O)N(CC23CC4CC(CC(C4)C2)C3)[C@@H]1c1ccc(CO)cc1 | -0.161 | -0.639 (inactive) | -0.255 | -0.168 | 0.716 | 1.08 | 1.88 | 0.591 | -0.0438 | 0.531 | 1.19 | 1.04 | 0.117 | 0.356 | 0.509 | 1.23 | 0.582 | -0.197 | -0.109 | 0.494 (inactive)
CCOC(=O)C1=C[C@@H](CC)N(S(=O)(=O)c2ccc(C)cc2)[C@H]1c1ccccc1 | 0.874 | 0.339 (inactive) | 0.0539 | 0.0572 | 0.526 | 1.35 | 0.83 | 1.29 | 0.0777 | 1.1 | 0.862 | 1.21 | 1.33 | 0.928 | 0.431 | 0.261 | 2.94 | 0.0048 | 0.749 | 2.12 (inactive)
Cc1ccc(S[C@]2(C(=O)NCC(C)C)CC(=O)N(Cc3ccccc3)[C@@H]2c2ccc(CO)cc2I)cc1 | 0.256 | 0.552 (inactive) | 0.0301 | -0.125 | 0.633 | 1.21 | 0.888 | 1.18 | 0.718 | 0.939 | 1.38 | 0.904 | 0.139 | 0.312 | 1.27 | 0.564 | 1.03 | 0.536 | 0.503 | -0.56 (inactive)
